Compound activity as filed in PubChem BioAssay.
An excerpt weighted towards active compounds, which were near 3.2% of everything screened.
SMARCA2 activ – SMARCA2 (BRM) function activators, primary screen, cell-based, luminescence, high throughput; MG213 cells, MMTV-luciferase reporter, dexamethasone, overnight; activation, % at 9.1 µM; hit rate 1% among 370,000; in the data active = activation above about 7.8%;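 also: 0% = vehicle wells and 100% = reference activator wells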
CDK5 inh – inhibitors of human CDK5/p35 kinase, primary screen, biochemical, single concentration; Recombinant CDK5/p35, ADP-Glo luminescence, 60 min; inhibition, % at 10 µM; hit rate 0.01% among 330,000;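 active = highest replicate inhibition of at least 50% and at least 75% of replicates reaching 50%; inconclusive = only one of the two criteria met; inactive = both criteria failed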;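 also: plate controls were DMSO neutral control for no effect and GW8510 at 10 µM for full effect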
Target sequence (Q00535 whole entry, looked up): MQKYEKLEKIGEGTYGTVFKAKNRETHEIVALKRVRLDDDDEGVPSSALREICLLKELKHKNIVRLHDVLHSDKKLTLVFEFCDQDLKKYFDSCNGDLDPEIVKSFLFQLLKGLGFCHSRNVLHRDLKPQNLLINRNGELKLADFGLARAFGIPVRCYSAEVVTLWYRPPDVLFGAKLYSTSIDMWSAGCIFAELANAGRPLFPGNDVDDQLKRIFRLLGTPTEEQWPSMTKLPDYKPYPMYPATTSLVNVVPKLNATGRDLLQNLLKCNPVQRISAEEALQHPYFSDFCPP
Target sequence (Q15078 whole entry, looked up): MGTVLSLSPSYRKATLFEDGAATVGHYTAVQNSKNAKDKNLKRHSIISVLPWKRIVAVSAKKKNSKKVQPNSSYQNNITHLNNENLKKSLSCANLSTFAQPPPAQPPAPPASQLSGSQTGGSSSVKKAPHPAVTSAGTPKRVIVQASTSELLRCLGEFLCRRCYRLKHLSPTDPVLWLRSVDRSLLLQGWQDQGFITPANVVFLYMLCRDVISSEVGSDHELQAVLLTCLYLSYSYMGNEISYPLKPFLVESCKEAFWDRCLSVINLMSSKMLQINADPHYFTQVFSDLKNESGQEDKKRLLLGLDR
Rtt109 HAT inh – inhibitors of C. albicans Rtt109/Vps75 HAT, primary screen, biochemical, ThioGlo CoA-SH fluorescence, plate reader; inhibition, % at 34.9 µM; hit rate 0.16% among 330,000; purified Rtt109/Vps75, 4 h; AID 540336, 2011;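 active = inhibition of at least 50% in every replicate; inconclusive = best replicate reaches 50% inhibition but some replicates fall short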
dFosB activator – activators of delta FosB homodimer, primary screen, biochemical, fluorescence polarization, TAMRA-CDK5 oligo, single point. hit rate 0.99% among 340,000. AID 493131, 2011. purified delta FosB; percent of positive-control signal above neutral wells. activation, % at 25 µM. Protein FosB (Mus musculus), P13346;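 active = mean activation above about 17%, with every replicate also reaching it, limit read from the data, passing the limit was not always enough; inconclusive = only one of the two conditions met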
esBAF inh – Bmi1 luciferase reporter increase in mESCs, primary screen, esBAF inhibitor project, mouse ES cells, Bmi1 luciferase knock-in, single point. 24 h; 100% = twice the neutral-well signal. hit rate 2% among 350,000. reporter increase, % at 12.5 µM; in the data active = activation above about 40%; inconclusive = no clear call, values can overlap the other calls;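 also: 0% = median of the plate's neutral control wells and 100% = double that signal; a rise in the Bmi1 reporter signal indicates esBAF inhibition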
Dyrk1A ADPGlo – rat Dyrk1A kinase inhibitors, primary screen, biochemical, single point, plate reader | Dual specificity tyrosine-phosphorylation-regulated kinase 1A (Rattus norvegicus), Q63470 | hit rate 0.43% among 310,000 | ADP-Glo luminescence, NFATc1 peptide | AID 504441, 2011 | inhibition, % at 12.5 µM; in the data active = inhibition above about 50%;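 also: plate controls were vehicle with enzyme for no effect and no enzyme for full effect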
Numbers without * were called inactive; ? = inconclusive; / = no result given.

SMILES	SMARCA2 activ	CDK5 inh	Rtt109 HAT inh	dFosB activator	esBAF inh	Dyrk1A ADPGlo
Cc1ccc(-c2csc(C(O)c3ccccc3)n2)cc1C (stereo unspecified)	0	/	/	/	53*	/
CCOc1ccc(/C=C2\SC(=S)N(CC(=O)Nc3ccccn3)C2=O)cc1	1	0	-10	22*	-3	2
COc1ccc(NC(=O)CN(C)C(=O)COc2ccccc2Cc2ccccc2)cc1	-1	-3	-3	-18	-8	/
O=C(C[C@H]1CC[C@@H](NC(=O)c2ccccn2)[C@H](CO)O1)NCc1cccc(F)c1	/	/	/	/	-3	/
CC(c1nccs1)N(C)C(=O)c1cn(Cc2cccc3ccccc23)nn1 (stereo unspecified)	2	0	5	-5	48*	-2
O=C(N=c1ccn(-c2nc3ccccc3nc2NS(=O)(=O)c2ccccc2)cc1)c1ccccc1Cl	2	1	18	-8	-1	-1
O=C(c1ccc2c(c1)OCO2)N1C[C@H]2[C@@H](c3ccccc31)[C@H](CO)N2Cc1ccccc1Cl	/	/	/	/	-7	/
COc1ccc(CN(C)C[C@H]2Oc3ccc(NC(=O)C4CC4)cc3C(=O)N([C@@H](C)CO)C[C@H]2C)cc1	/	/	/	/	3	/
COc1cc(/C=N/N=C2/C(=O)Nc3ccccc32)ccc1O	-1	8	1	-10	/	35
Cc1cc(OCc2cc(C(=O)N(C)C(C)c3ccccn3)no2)cc(C)c1Cl (stereo unspecified)	0	0	14	-18	57*	-3
Cc1[nH]nc(Nc2ccc(C(C)C)cc2)c1[N+](=O)[O-]	6	0	3	-8	93*	0
Cn1c(=O)c(C(=O)Nc2ccccc2S(N)(=O)=O)c(O)c2ccccc21	5	1	-8	-26	52*	-6
CCS(=O)(=O)Nc1ccc2c(c1)C(=O)N(C)C[C@H](OC)[C@@H](C)CN(C(C)=O)[C@H](C)CO2	/	/	/	/	-4	/
Cc1cc(Cl)n2ncc(-c3ccccc3)c2n1	1	-1	-7	-6	48*	6
Cc1cc(O)c(C(=O)Nc2cccc(Cl)c2)c(=O)n1C	4	/	5	9	59*	/
CC[C@@H](C)[C@H](NC(=O)OC(C)(C)C)c1nnc(S(=O)(=O)Cc2cc(C)ccc2C)o1	-5	-2	133*	-7	-6	3
CCCc1ccc(OCc2ccc(C(=O)N3CCN(c4ccccn4)CC3)o2)c(OC)c1	2	0	2	-19	45*	/
CC1CCN(c2nc3ccc(C(=O)O)cc3s2)CC1	-3	1	11	-1	-71	10
NC(=O)C1CCN(c2nc(-c3cccc(N)c3)cs2)CC1	3	0	4	-5	81*	11
COC(=O)c1ccc(/C=N\N2CCN(c3ccccc3)CC2)cc1	0	1	-2	-4	29	-5
Cc1occc1-c1nnc(SCC(=O)N2CCCCC2C)o1 (stereo unspecified)	-3	1	3	4	10	-1
Cc1cccc(NC(=O)c2sc3nc(-c4ccccc4)cn3c2C)n1	-1	0	-2	-1	51*	/
CO[C@H]1CN(C)C(=O)c2cc(NC(C)=O)ccc2OC[C@H](C)N(C(=O)C2CCCCC2)C[C@@H]1C	/	/	/	/	0	/
COC(=O)c1ccc(C(=O)NN)cc1	-3	-3	-8	-7	-6	1
CN1CCN(C(=O)c2ccccc2-c2nc(-c3ccccc3)no2)CC1	5	1	-5	-4	48*	3
COc1ccc(Cl)cc1-c1nc(-c2ccc(Br)o2)no1	-3	-5	4	-3	51*	-2
O=C(O)c1cc(N/N=C/C=C/c2ccccc2)ccc1Cl	2	1	3	-2	90*	/
NC(=O)c1cccc2c1-c1ccccc1/C2=N/NC(N)=S	2	-1	/	-17	-7	4
O=C(Nc1ccc2c(c1)OCCO2)c1ccc(Br)cc1	2	1	-1	-3	3	4
